Results filed as inconclusive are left out. Activity calls are given as the source filed them.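 The calls were made as follows, unless noted: active = GFP signal, as percent of the solvent control, above the screen mean plus 3 SD, about 149; inconclusive = no reading because the compound's own fluorescence upset strain identification; inactive = the rest.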
What was measured:
[1] = yeast TOR pathway RPL19A-GFP modulators, primary screen, cell-based, S. cerevisiae, multiplex flow cytometry (AID 1862; in the data active = percent of DMSO control GFP below about 86%;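 also: lower values mimic rapamycin by blocking the RPL19A rise seen in DMSO cells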); settings: S. cerevisiae RPL19A-GFP strain, flow cytometry fluorescence, 3 h; at 10 µM; stronger effect = lower value
[2] = modulators of MEP2-GFP levels in yeast, primary screen, S. cerevisiae, multiplex flow cytometry (AID 1867;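 active = GFP response, as percent of the DMSO control, above the screen-wide mean plus 3 SD, about 139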;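 also: median GFP channel fluorescence of barcode-gated MEP2-GFP cells measured by flow cytometry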); settings: S. cerevisiae MEP2-GFP strain, 3 h, at 10 µM, stronger effect = higher value, 100% means same as DMSO wells
[3] = modulators of CIT2-GFP expression in yeast, primary screen, S. cerevisiae, GFP fusion, multiplex flow cytometry (AID 1870;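 active = percent response above a set limit, the screen-wide mean plus 3 SD, cut at about 130% in these data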;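 also: barcoded CIT2-GFP strain pooled with four other GFP strains with rapamycin as positive control; median GFP fluorescence per well over plate mean of DMSO wells so 100% = DMSO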); settings: 3 h, at 10 µM, stronger effect = higher value
[4] = modulators of LAP4-GFP expression in yeast, primary screen, S. cerevisiae, multiplex flow cytometry (AID 1873); settings: 3 h, at 10 µM, stronger effect = higher value
[5] = modulators of AGP1-GFP expression in yeast TOR pathway, primary screen, cell-based, multiplex flow cytometry, S. cerevisiae (AID 1887;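 active = GFP signal above the screen-wide mean plus 3 SD, that is over about 124.5% of the solvent control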;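 also: AGP1-GFP fusion strain of S. cerevisiae within a five-strain barcoded multiplex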); settings: 3 h, at 10 µM, stronger effect = higher value
[6] = inhibitors of CD8+ T cell-vesicle binding, pilot screen, LFA-1/ICAM-1 modulator project, MLPCN validation set, flow cytometry (AID 2523;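 active = response below a set limit, under 55% cells CD8-positive and vesicle-bound, and CD8 cells' 90th-percentile brightness under 279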;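 as to vesicle binding response: mean PE anti-B7-1 fluorescence of CD8+ cells relative to row control; 100% = QL9-loaded vesicles with DMSO vehicle in the same plate row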); settings: 2C mouse CD8+ T cells, at 7 µM, stronger effect = lower value; double positive events: measured here: CD8+/vesicle+ event percentage
[7] = target: Integrin beta-1 (Homo sapiens) + Integrin alpha-4 (Homo sapiens) (UniProt P13612+P05556); experiment: inhibition of HUTS-21 binding to VLA-4, pilot screen, VLA-4 allosteric modulator project, U937 cells, HUTS-21 mAb, flow cytometry, validation set (AID 2674;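 active = inhibition above 50%, about 3 SD of the validation set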;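 also: antibody binding induced by the VLA-4 ligand LDV present at three times its Kd; 0% = LDV ligand with antibody and no compound and 100% = antibody without LDV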); settings: HUTS-21 LIBS mAb binding, at 6.7 µM, stronger effect = higher value, binding induced by LDV ligand
Sequence of Integrin beta-1 (Homo sapiens) + Integrin alpha-4 (Homo sapiens) (P05556 whole entry, looked up): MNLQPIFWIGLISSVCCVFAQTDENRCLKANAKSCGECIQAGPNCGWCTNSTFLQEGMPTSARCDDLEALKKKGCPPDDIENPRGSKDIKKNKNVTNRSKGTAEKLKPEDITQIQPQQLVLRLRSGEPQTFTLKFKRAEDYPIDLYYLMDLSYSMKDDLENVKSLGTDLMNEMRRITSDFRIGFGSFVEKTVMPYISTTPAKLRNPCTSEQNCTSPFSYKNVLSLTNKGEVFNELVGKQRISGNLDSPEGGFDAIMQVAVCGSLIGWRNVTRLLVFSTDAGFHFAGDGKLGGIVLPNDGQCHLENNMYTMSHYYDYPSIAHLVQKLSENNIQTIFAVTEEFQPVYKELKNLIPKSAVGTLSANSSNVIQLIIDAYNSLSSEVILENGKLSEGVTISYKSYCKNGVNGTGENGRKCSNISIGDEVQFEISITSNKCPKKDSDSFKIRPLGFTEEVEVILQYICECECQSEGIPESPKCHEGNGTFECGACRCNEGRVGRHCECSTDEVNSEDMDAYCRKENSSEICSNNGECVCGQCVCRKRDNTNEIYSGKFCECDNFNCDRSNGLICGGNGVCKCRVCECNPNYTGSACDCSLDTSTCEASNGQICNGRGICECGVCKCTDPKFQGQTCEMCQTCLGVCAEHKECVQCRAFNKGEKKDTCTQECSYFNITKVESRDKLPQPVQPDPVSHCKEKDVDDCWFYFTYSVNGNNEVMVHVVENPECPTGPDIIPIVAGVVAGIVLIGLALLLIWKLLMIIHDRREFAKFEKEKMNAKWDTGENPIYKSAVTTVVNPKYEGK
Sequence of Integrin beta-1 (Homo sapiens) + Integrin alpha-4 (Homo sapiens) (P13612 whole entry, looked up): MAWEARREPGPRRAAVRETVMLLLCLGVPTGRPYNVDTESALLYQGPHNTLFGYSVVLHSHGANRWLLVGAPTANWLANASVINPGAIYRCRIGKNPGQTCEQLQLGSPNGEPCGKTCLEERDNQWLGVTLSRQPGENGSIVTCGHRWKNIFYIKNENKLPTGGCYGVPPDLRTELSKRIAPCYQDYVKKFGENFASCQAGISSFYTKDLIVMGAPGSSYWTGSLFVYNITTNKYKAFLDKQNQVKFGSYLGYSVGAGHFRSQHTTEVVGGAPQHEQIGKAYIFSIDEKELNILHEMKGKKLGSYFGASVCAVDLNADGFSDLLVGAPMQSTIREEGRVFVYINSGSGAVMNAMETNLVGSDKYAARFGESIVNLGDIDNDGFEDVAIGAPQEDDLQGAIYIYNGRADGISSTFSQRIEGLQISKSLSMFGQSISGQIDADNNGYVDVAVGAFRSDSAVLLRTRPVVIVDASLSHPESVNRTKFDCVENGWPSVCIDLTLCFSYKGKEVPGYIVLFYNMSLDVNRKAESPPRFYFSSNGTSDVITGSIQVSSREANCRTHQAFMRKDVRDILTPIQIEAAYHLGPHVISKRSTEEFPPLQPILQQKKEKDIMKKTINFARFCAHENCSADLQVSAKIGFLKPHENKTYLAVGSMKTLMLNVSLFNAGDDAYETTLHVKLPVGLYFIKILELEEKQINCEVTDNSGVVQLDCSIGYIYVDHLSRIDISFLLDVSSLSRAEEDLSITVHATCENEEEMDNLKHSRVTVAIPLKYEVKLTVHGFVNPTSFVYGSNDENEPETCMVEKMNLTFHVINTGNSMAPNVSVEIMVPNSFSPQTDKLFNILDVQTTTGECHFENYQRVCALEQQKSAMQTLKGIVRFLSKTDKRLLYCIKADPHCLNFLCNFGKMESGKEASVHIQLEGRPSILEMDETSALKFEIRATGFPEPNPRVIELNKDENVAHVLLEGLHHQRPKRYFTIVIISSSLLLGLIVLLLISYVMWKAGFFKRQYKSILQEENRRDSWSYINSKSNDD

[8] = superoxide lowering in aged yeast cells, pilot screen, validation compound set (AID 2706;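 active = superoxide response below 65% of plate, a cut near 3 SD across the whole screen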;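 also: yeast exposed to compound for one week at 30 degrees C before staining; 100% = mean of all compound wells on the same plate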); settings: S. cerevisiae aging, superoxide DHE fluorescence; at 10 µM; stronger effect = lower value
[9] = target: Beta-adrenergic receptor kinase 1 (Homo sapiens) (UniProt P25098); experiment: GRK2 binders displacing RNA aptamer, biochemical, validation, human GRK2, bead flow cytometry (AID 488806;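 active = aptamer binding inhibition above 30%, about 3 SD of noise from non-fluorescent compounds; inactive = inhibition at or below 30%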); settings: bead-bound GRK2, FAM-aptamer displacement, at 10 µM, stronger effect = higher value
Sequence of Beta-adrenergic receptor kinase 1 (Homo sapiens) (P25098 whole entry, looked up): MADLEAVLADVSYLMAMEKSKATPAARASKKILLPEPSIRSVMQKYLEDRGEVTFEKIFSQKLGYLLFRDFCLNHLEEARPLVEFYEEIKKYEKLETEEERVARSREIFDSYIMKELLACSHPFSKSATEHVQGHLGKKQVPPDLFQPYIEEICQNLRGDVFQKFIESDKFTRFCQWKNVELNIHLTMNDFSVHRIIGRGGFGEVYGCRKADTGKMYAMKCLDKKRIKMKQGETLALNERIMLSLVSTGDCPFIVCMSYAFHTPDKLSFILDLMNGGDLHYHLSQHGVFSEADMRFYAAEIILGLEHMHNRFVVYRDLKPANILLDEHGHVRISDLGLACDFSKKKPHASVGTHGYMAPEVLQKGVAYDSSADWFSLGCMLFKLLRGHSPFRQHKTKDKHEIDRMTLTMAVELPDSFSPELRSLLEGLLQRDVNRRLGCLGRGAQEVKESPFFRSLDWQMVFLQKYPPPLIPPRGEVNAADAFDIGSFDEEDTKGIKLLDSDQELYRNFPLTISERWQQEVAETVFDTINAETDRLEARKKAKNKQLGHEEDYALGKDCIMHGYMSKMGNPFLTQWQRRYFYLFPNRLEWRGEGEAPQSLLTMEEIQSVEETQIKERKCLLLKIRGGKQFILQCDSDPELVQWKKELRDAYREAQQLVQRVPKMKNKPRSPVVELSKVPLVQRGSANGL

[10] = target: Beta-2 adrenergic receptor (Homo sapiens) (UniProt P07550); experiment: beta2AR agonists driving receptor internalization, pilot screen, cell-based, FAP fluorogen, flow cytometry, validation set (AID 504459;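 active = percent response above 42, roughly 3 SD of non-fluorescent test compounds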;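 also: agonist-driven loss of surface beta2AR via internalization measured by FAP dye flow cytometry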); settings: Am2.2-beta2AR cells, FAP surface receptor flow cytometry; at 10 µM; stronger effect = higher value
Sequence of Beta-2 adrenergic receptor (Homo sapiens) (P07550 whole entry, looked up): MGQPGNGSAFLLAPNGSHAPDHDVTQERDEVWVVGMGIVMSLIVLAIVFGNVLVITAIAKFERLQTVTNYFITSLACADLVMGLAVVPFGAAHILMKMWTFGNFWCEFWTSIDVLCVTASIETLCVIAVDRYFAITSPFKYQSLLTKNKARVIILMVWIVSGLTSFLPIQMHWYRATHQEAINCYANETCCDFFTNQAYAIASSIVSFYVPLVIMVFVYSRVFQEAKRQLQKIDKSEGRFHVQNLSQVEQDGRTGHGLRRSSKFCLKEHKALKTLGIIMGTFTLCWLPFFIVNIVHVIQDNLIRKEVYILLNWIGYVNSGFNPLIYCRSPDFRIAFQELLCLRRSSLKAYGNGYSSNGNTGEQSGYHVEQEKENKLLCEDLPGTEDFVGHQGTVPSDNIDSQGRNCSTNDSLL

[11] = target: AP-2 complex subunit beta (Homo sapiens) (UniProt P63010); experiment: inhibitors of arrestin peptide binding to AP2, pilot screen, biochemical, validation set, GST-AP2 beads, flow cytometry (AID 504541;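 active = inhibition above 54%, about 3 SD of non-fluorescent compounds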;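 also: AP2 carries R879A mutation and is captured from E. coli lysate; bead-bound FITC arrestin peptide fluorescence measuring arrestin peptide binding to AP2; 0% = DMSO wells and 100% = excess unlabeled arrestin peptide control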); settings: FITC arrestin peptide, at 10 µM, stronger effect = higher value, AP2 beta2 appendage fragment, R879A mutant
Sequence of AP-2 complex subunit beta (Homo sapiens) (P63010 whole entry, looked up, the tested form may be a part, one chain of several): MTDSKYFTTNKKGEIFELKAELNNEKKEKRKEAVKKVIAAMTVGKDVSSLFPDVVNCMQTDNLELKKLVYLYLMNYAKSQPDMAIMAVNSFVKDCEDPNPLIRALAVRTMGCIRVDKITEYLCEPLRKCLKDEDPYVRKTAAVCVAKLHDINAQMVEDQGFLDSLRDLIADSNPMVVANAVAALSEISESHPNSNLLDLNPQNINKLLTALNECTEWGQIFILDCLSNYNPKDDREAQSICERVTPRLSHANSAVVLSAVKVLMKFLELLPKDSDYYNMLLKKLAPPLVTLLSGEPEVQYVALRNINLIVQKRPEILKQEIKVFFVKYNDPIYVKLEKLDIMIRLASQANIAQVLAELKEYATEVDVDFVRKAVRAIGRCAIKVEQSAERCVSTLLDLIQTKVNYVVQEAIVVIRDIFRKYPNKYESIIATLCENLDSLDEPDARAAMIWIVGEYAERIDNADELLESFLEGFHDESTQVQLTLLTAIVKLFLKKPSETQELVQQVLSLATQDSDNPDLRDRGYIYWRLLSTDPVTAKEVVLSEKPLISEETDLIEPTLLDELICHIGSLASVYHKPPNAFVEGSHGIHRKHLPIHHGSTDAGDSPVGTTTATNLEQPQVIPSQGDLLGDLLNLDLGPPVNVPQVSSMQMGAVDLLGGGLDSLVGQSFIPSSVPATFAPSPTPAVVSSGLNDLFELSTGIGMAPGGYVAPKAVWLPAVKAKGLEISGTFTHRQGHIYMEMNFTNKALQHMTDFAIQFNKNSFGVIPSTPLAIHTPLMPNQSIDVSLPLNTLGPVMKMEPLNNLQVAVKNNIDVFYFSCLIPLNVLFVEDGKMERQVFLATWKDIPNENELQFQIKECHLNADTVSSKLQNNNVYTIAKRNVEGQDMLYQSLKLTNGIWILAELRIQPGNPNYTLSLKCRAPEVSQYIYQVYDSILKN

[12] = yeast V-ATPase proton transport modulators, S. cerevisiae, pHLuorin, HTS validation (AID 504600; in the data active = response above about 15%;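 also: plate controls were DMSO for no effect and reference compound for full effect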); settings: S. cerevisiae pHLuorin cytosolic pH, at 10 µM, stronger effect = higher value
[13] = test system: anti-desmoglein-3 scFv antibody binding to human DSG3; experiment: inhibitors of anti-DSG3 scFv binding to DSG3, pilot screen, biochemical, validation compound set, bead-based, flow cytometry (AID 588368;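 active = binding below the plate cutoff, the plate median minus 3 SD, with a reading above zero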;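 also: signal is the median channel fluorescence of bead-bound GFP antibody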); settings: Protein G beads, DSG3-Fc, scFv-GFP binding, at 10 µM, stronger effect = lower value
[14] = inhibitors of fungal efflux pumps CDR1, CDR2, MDR1, pilot screen, validation compound set, multiplex, phenotypic (AID 588506;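 active = efflux inhibition above 0.42, the validation set average plus 4 SD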;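 also: Nile Red retained in cells so higher fluorescence means more efflux inhibition; 0 = negative control wells and 1 = enniatin B 25 µM full block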); settings: S. cerevisiae pump-expressing triplex, Nile Red efflux flow cytometry; at 10 µM; stronger effect = higher value; the pumps come from Candida albicans
[15] = target: ATP-binding cassette sub-family B member 6 (Homo sapiens) (UniProt Q9NP58); experiment: ABCB6 transporter inhibitors, pilot screen, K562-ABCB6 cells, flow cytometry, validation set (AID 588550;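 active = inhibition above the screen-wide mean plus 3 SD, about 51%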;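 also: 0% = DMSO wells and 100% = benzethonium chloride 70 µM positive control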); settings: K562-ABCB6 porphyrin accumulation, 1 h, at 10 µM, stronger effect = higher value
Sequence of ATP-binding cassette sub-family B member 6 (Homo sapiens) (Q9NP58 whole entry, looked up): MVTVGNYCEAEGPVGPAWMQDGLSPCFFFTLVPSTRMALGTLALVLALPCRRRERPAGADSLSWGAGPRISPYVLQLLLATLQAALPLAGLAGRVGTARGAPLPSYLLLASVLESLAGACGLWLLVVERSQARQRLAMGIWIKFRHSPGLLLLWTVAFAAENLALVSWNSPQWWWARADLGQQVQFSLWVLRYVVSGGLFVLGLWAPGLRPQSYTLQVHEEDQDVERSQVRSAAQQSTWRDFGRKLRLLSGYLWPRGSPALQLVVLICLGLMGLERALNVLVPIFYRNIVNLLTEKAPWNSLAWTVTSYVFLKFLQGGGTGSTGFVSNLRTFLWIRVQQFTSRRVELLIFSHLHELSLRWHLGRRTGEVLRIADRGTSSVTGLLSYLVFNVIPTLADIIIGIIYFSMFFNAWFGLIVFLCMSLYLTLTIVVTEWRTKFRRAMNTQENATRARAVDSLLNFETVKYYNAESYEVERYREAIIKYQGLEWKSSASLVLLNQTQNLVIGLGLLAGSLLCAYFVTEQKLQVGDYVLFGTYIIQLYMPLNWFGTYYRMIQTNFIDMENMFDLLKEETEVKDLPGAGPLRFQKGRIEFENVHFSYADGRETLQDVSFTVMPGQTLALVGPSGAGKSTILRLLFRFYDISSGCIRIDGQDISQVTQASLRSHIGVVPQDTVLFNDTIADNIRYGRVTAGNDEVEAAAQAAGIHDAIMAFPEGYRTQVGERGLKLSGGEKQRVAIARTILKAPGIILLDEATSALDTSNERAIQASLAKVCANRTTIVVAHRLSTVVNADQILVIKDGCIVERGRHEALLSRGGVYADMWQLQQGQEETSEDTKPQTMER

[16] = promoters of myeloid differentiation in arrested cells, primary screen, cell-based, GFP/MAC1 double positive, flow cytometry, validation set (AID 588685;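 active = differentiation response of at least 50%, scaled between solvent and reference control, from cells with both markers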;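 also: compound exposure lasts four days before antibody staining and flow analysis; 0% = DMSO wells and 100% = 5 µM fulvestrant positive control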); settings: ER-HoxA9 marrow cells, stronger effect = higher value, normalized: vehicle 0, fulvestrant 100

| Compound | percent of DMSO control GFP [1] | GFP response vs DMSO [2] | percent response of DMSO control [3] | GFP response vs DMSO [4] | GFP response, % of DMSO [5] | double positive events [6] [%] | vesicle binding response [6] | inhibition [7] | superoxide response (% of plate) [8] | aptamer binding inhibition [9] | response [10] | inhibition [11] | response [12] | binding (% of control) [13] | efflux inhibition (fraction of control) [14] | inhibition [15] | differentiation response [16] |
| --- | --- | --- | --- | --- | --- | --- | --- | --- | --- | --- | --- | --- | --- | --- | --- | --- | --- |
| Cc1occc(=O)c1O | 92.4% (inactive) | 112% (inactive) | 110% (inactive) | 71% (inactive) | 86.1% (inactive) | 65.3 | 198% (inactive) | -5.18% (inactive) | 100% (inactive) | 1% (inactive) | -9.02% (inactive) | -5.01% (inactive) | -1.14% (inactive) | 98.1% (inactive) | -0.06 (inactive) | 3% (inactive) | -4.91% (inactive) |
| CC12CC(c3ccccc3O1)C(C(=O)N1CCOCC1)C(=O)N2 (stereo not drawn) | 100% (inactive) | 103% (inactive) | 101% (inactive) | 85.2% (inactive) | 101% (inactive) | 60.3 | 53.4% (inactive) | 2.55% (inactive) | 107% (inactive) | 6% (inactive) | 6.73% (inactive) | -22.1% (inactive) | 0.44% (inactive) | 103% (inactive) | -0.34 (inactive) | 8% (inactive) | -1.88% (inactive) |
| COc1ccccc1N=CC1=C(O)CC(c2ccccc2)CC1=O (stereo not drawn) | 92.6% (inactive) | 111% (inactive) | 96.6% (inactive) | 82.5% (inactive) | 88.9% (inactive) | 64.4 | 153% (inactive) | -36.2% (inactive) | 95.6% (inactive) | 2% (inactive) | 1.28% (inactive) | -4.2% (inactive) | 4.13% (inactive) | 103% (inactive) | -0.24 (inactive) | 12% (inactive) | 2.46% (inactive) |
| Cc1cc(OCC(=O)C(C)(C)C)c2c(C)c(C)c(=O)oc2c1 | 102% (inactive) | 103% (inactive) | 94.8% (inactive) | 118% (inactive) | 98.8% (inactive) | 60.4 | 213% (inactive) | 2.3% (inactive) | 102% (inactive) | 7% (inactive) | -4.14% (inactive) | 27.4% (inactive) | -7.2% (inactive) | 101% (inactive) | 0.26 (inactive) | 3% (inactive) | 4% (inactive) |
| COc1ccc(C(=O)CC2OC(=O)c3c2ccc(OC)c3OC)cc1 (stereo not drawn) | 106% (inactive) | 100% (inactive) | 106% (inactive) | 99.9% (inactive) | 104% (inactive) | 63 | 256% (inactive) | 4.73% (inactive) | 107% (inactive) | 2% (inactive) | -6.79% (inactive) | -3.63% (inactive) | -4.39% (inactive) | 95.8% (inactive) | -0.01 (inactive) | 8% (inactive) | -2.69% (inactive) |
| CC(=O)OC(CC(=O)O)C[N+](C)(C)C (stereo not drawn) | 100% (inactive) | 103% (inactive) | 95.4% (inactive) | 92.7% (inactive) | 97.6% (inactive) | 65 | 243% (inactive) | -17.1% (inactive) | 103% (inactive) | 2% (inactive) | -0.16% (inactive) | 14.1% (inactive) | -2.66% (inactive) | 97.1% (inactive) | 0.02 (inactive) | 10% (inactive) | -8.55% (inactive) |
| COc1ccc2c(c1)C=CC1(O2)N(CCO)c2ccccc2C1(C)C (stereo not drawn) | 98.2% (inactive) | 111% (inactive) | 104% (inactive) | 124% (inactive) | 117% (inactive) | 62.1 | 212% (inactive) | -55.6% (inactive) | 108% (inactive) | 6% (inactive) | 43.9% (active) | 13.6% (inactive) | 7.05% (inactive) | 99.2% (inactive) | 0.04 (inactive) | -25% (inactive) | -1.05% (inactive) |
| CN(C)[C@@H]1C(=O)C(C(=O)NCN2CCCC2)=C(O)[C@@]2(O)C(=O)C3=C(O)c4c(O)cccc4[C@@](C)(O)C3CC12 (stereo partly drawn) | 103% (inactive) | 119% (inactive) | 112% (inactive) | 95.7% (inactive) | 93.3% (inactive) | 59 | 145% (inactive) | -45.9% (inactive) | 107% (inactive) | 92% (active) | 12.3% (inactive) | 94.1% (active) | -6.79% (inactive) | 30.6% (active) | -0.06 (inactive) | 8% (inactive) | 19.6% (inactive) |
| C=CCn1c(N2CCCCCC2)nc2c1c(=O)n(C)c(=O)n2C | 97.6% (inactive) | 97.6% (inactive) | 95.7% (inactive) | 104% (inactive) | 114% (inactive) | 63.5 | 220% (inactive) | 7.4% (inactive) | 112% (inactive) | 3% (inactive) | -47.3% (inactive) | -11.7% (inactive) | 0.52% (inactive) | 95.9% (inactive) | 0.17 (inactive) | 7% (inactive) | -11.9% (inactive) |
